# Measured values published in PubChem BioAssay.
# Active and inactive are the calls of the source.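 Rule for the calls, unless noted: active = fluorescence slope after compound addition differing from the mean of all screened samples at 99.7% confidence, in either direction; inactive = the rest.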
# Assays:
# [1] = inhibitors of TNFa-induced NFkB p65 translocation, primary screen, imaging, HUVEC, MLSMR starter and 10KST1 sets (AID 438;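 active = inhibition above 20% together with a positive visual image hit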;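 note: compound added about 3h40 before a 20 min TNFalpha stimulation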;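 for inhibition: signal is the nuclear over cytoplasmic p65 intensity ratio per well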); details: HUVEC TNFa-induced p65 nuclear translocation; cell count: measured here: nuclei count (cytotoxicity indicator), at 2.08 µM; inhibition: at 2 µM, stronger effect = higher value, 0% TNFa-plus-vehicle, 100% no-TNFa wells
# [2] = inhibitors of mutant huntingtin aggregation, primary screen, imaging, exon1htt(103Q)mCFP cells, high-content imaging (AID 483;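 active = visual image review flags a hit and inhibition of aggregation exceeds 20%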;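 note: compound exposure lasted 3 days before fixation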;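 for nuclei count: percent of the per-plate median nuclei count of sample wells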); details: exon1htt(103Q)mCFP cell line, aggregate imaging, at 2 µM; inhibition of aggregation: stronger effect = higher value; nuclei count: measured here: cell count, toxicity
# [3] = inhibitors of E-selectin induction by TNFa, primary screen, imaging, HUVEC, immunofluorescence, MLSMR starter and 10KST1 sets (AID 487;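 active = visually confirmed hit in the image check and inhibition above 20%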;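 for inhibition: signal is fraction of cell area covered by stained E-selectin grains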;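 for nuclei count: 100% = median nuclei count of all wells on the same plate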); details: HUVEC TNFalpha-induced E-selectin immunofluorescence imaging, at 2 µM; inhibition: stronger effect = higher value; nuclei count: measured here: cell number, toxicity
# [4] = biological target: Voltage-gated potassium channel subunit beta-2 (Rattus norvegicus) (UniProt P62483); experiment: KvBeta enzyme negative modulators, primary screen, biochemical, NADPH fluorescence (AID 622;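 active = fluorescence slope higher than the sample average by over 3 SD, cut at about -0.22 in these data, passing the limit was not always enough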;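 note: slope of raw intensity against log time taken from 70 to 1610 s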); details: recombinant KvBeta, 4-cyanobenzaldehyde reduction, at 10 µM, stronger effect = higher value
# [5] = biological target: Voltage-gated potassium channel subunit beta-2 (Rattus norvegicus) (UniProt P62483); experiment: KvBeta positive modulators, primary screen, biochemical, NADPH fluorescence (AID 623;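 active = NADPH fluorescence slope more negative than the mean of all samples by about 3 SD, 99.7% confidence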;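 note: fluorescence intensity change per second fitted from 20 to 320 s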); details: Recombinant KvBeta, NADPH fluorescence decrease slope, 10 min; at 10 µM; stronger effect = lower value
# [6] = biological target: Alpha-2C adrenergic receptor (Homo sapiens) (UniProt P18825); experiment: modulators of alpha2C/GIRK thallium flux, primary screen, cell-based, HEK293 alpha2C/GIRK1/2 (AID 624); details: thallium flux BTC fluorescence, at 10 µM, actives lie on both sides;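 note: slope of fluorescence ratio to pre-addition baseline per second over 15 to 24 s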
# [7] = inhibitors of Sendai virus-induced IRF3 signaling, primary screen, TLR/RLR signaling modifier project, cell-based, Sendai virus stimulus, luciferase, 10K MLSCN set (AID 602276;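 active = inhibition at or above 50% at 10 µM; inactive = inhibition below 50%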;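 note: firefly luciferase from ISG56 promoter only with Renilla not read in this screen; 0% = Sendai virus plus DMSO and 100% = medium plus DMSO without virus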); details: HEK293 RL24 IRF3 luciferase reporter, at 10 µM, stronger effect = higher value
# [8] = inhibitors of poly I:C-induced TLR3 signaling, primary screen, cell-based, poly I:C stimulus, luciferase, 10K MLSCN set (AID 602277;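 active = inhibition of the reporter signal at or above 50%; inactive = inhibition below 50%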); details: HEK293-TLR3 RL24 IRF3 luciferase reporter, at 10 µM, stronger effect = higher value
# Sequence of Voltage-gated potassium channel subunit beta-2 (Rattus norvegicus) (P62483 whole entry, looked up): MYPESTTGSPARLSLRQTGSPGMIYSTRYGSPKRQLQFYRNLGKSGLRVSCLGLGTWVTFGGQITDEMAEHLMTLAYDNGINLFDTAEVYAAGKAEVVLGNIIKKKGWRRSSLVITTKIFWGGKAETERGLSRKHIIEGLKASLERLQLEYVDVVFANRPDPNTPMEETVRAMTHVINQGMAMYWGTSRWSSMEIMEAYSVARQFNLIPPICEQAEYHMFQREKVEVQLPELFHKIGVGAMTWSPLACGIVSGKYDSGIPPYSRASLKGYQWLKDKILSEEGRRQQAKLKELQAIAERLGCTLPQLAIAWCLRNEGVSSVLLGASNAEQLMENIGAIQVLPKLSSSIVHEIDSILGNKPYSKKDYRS
# Sequence of Alpha-2C adrenergic receptor (Homo sapiens) (P18825 whole entry, looked up): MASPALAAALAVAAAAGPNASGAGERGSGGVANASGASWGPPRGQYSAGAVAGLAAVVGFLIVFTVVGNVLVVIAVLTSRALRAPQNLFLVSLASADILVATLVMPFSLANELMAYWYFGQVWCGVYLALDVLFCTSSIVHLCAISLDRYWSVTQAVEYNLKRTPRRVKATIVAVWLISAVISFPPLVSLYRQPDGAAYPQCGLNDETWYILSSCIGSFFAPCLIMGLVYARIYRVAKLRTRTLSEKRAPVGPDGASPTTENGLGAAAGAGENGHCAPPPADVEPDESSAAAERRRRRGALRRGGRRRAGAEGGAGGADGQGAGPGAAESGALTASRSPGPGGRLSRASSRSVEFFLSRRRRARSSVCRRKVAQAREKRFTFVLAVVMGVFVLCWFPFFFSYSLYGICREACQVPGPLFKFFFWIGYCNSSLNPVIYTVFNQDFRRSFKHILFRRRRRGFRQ
Structure (SMILES),cell count [1],inhibition [1],inhibition of aggregation [2],nuclei count [2] [%],inhibition [3],nuclei count [3] [%],fluorescence slope [4],NADPH fluorescence slope [5],slope [6],inhibition [7],inhibition [8]
CCOc1ccccc1NC(=O)NC1CCN(CC(=O)Nc2ccc3c(c2)OCCO3)CC1,285,-4.8% (inactive),2% (inactive),115,-0.8% (inactive),87.4,-0.499 (inactive),4.9e-05 (inactive),0.00583 (inactive),19.4% (inactive),26.5% (inactive)
COc1ccc(Cn2nnnc2CN2CCOCC2)cc1,476,2.5% (inactive),-2.3% (inactive),108,1% (inactive),97.7,-0.441 (inactive),1.6e-05 (inactive),0.00479 (inactive),16.9% (inactive),15.2% (inactive)
C=CCn1c(SCC(=O)c2ccc(OC)cc2)nnc1C(C)NC(=O)c1cccs1 (stereo not drawn),661,-0.6% (inactive),1.5% (inactive),127,-44.6% (inactive),132,-0.349 (inactive),-4e-06 (inactive),0.00302 (inactive),10.6% (inactive),12.5% (inactive)
CCC(=O)N1CCN=C1SCc1ccc(Cl)cc1,233,-4.9% (inactive),-22.3% (inactive),111,7.9% (inactive),106,-0.559 (inactive),5.6e-05 (inactive),0.00598 (inactive),21.3% (inactive),43.1% (inactive)
CCn1c(C(=O)N2CCCC(C(=O)NCCCc3ccccc3)C2)cc2sccc21 (stereo not drawn),618,-12% (inactive),40.9% (active),123,-19.4% (inactive),104,-0.583 (inactive),-1.2e-05 (inactive),0.00576 (inactive),-0.231% (inactive),-1.26% (inactive)
CCN(CC)C(=O)CSc1nnc(-c2cc(OC)cc(OC)c2)o1,733,0.6% (inactive),10.3% (inactive),100,19.1% (inactive),109,-0.413 (inactive),-4.5e-05 (inactive),0.00522 (inactive),8.18% (inactive),2.13% (inactive)
N#Cc1ccc(-c2csc(NC(=O)C3CC3)n2)cc1,718,-9.6% (inactive),33.4% (inactive),93.9,-25.2% (inactive),116,-0.502 (inactive),-1.9e-05 (inactive),0.00647 (inactive),-27.3% (inactive),-86% (inactive)
O=C1CCCc2nc(N3CCCCC3)sc21,629,-15.2% (inactive),-20.4% (inactive),108,-13.1% (inactive),86.9,-0.424 (inactive),-4.5e-05 (inactive),0.00423 (inactive),-57.2% (inactive),-85.2% (inactive)
Cn1c(=O)c2c(nc(Br)n2CCSc2nnnn2-c2ccccc2)n(C)c1=O,294,-3.4% (inactive),19% (inactive),94.6,-7.6% (inactive),74.1,-0.36 (inactive),-4.2e-05 (inactive),0.00509 (inactive),1.27% (inactive),1.27% (inactive)
CCCC(=O)Nc1cnc(NC(=O)c2cccc(F)c2)cc1C,465,14.1% (inactive),6.6% (inactive),95.6,46% (inactive),103,-0.563 (inactive),4e-05 (inactive),0.00559 (inactive),-24.4% (inactive),-162% (inactive)
Cc1ccc(Cl)cc1N1CCN(C(=O)C2CCCN(S(=O)(=O)c3cnc[nH]3)C2)CC1 (stereo not drawn),563,10.1% (inactive),-1.2% (inactive),102,-74.4% (inactive),126,-0.532 (inactive),-2.9e-05 (inactive),0.00714 (inactive),-6.79% (inactive),3.89% (inactive)
Cc1cc(NC(=O)CCC(=O)N(c2cccnc2)C(C(=O)NC2CCCC2)c2ccccc2F)no1 (stereo not drawn),557,-9% (inactive),11.8% (inactive),107,-19.7% (inactive),116,-0.62 (inactive),-5.7e-06 (inactive),0.00332 (inactive),-5.41% (inactive),-11% (inactive)
Nc1nc(N2C(=O)C3CC=CCC3C2=O)nn1-c1ccccc1 (stereo not drawn),444,20.1% (inactive),-11.6% (inactive),109,-23.5% (inactive),132,-0.474 (inactive),2.4e-05 (inactive),0.00364 (inactive),-8.69% (inactive),23.3% (inactive)
CN(CC(=O)Nc1nccs1)S(=O)(=O)c1ccc(F)cc1,352,-6.5% (inactive),-4.8% (inactive),110,-35.4% (inactive),101,-0.465 (inactive),-9.5e-06 (inactive),0.00636 (inactive),-24.4% (inactive),1.06% (inactive)
N#Cc1cc2c(nc1SCC(=O)N1CCCCC1)CCCC2,220,5.5% (inactive),0.1% (inactive),90.1,-46% (inactive),98.7,-0.473 (inactive),4.2e-05 (inactive),0.00388 (inactive),-26.1% (inactive),-20.2% (inactive)
Cc1cc(NC(=O)Cc2cn3ccsc3n2)n(-c2ccccc2)n1,823,-16.9% (inactive),-16.8% (inactive),104,-23.9% (inactive),106,-0.308 (inactive),-1.7e-07 (inactive),0.00558 (inactive),5.91% (inactive),5.15% (inactive)
c1cn(CC2(Cn3ccnc3)COC2)cn1,793,-6.2% (inactive),-13.4% (inactive),104,-2.3% (inactive),105,-0.614 (inactive),-1.1e-05 (inactive),0.00589 (inactive),14.1% (inactive),17.6% (inactive)
Nc1nnnn1NCc1cccc(OCc2ccccc2)c1,582,-9.5% (inactive),11.2% (inactive),64.2,-2.2% (inactive),137,-0.5 (inactive),-2.7e-05 (inactive),0.00425 (inactive),5.03% (inactive),-6.8% (inactive)
O=C(Cn1nnc(-c2ccccc2)n1)Nc1ccccc1N1CCOCC1,584,3% (inactive),5.4% (inactive),63.9,-16% (inactive),107,-0.602 (inactive),2.3e-05 (inactive),0.0042 (inactive),14.7% (inactive),14.8% (inactive)
COc1ccc(N2C(=O)CC(N3CCCC4CCCCC43)C2=O)cc1 (stereo not drawn),577,-11.4% (inactive),3.7% (inactive),107,-13.4% (inactive),79.8,-0.423 (inactive),-3.7e-05 (inactive),0.00354 (inactive),8.26% (inactive),35.7% (inactive)
Cc1ccc(-c2cc(C(=O)O)n[nH]2)o1,358,1% (inactive),3.3% (inactive),101,-1.4% (inactive),97.7,-0.612 (inactive),4.6e-05 (inactive),0.00603 (inactive),9.01% (inactive),14.9% (inactive)
CSc1nc(N)nc(SCCS(=O)(=O)c2ccc(Cl)cc2)c1C#N,401,2.8% (inactive),24.9% (inactive),95.8,-48% (inactive),113,-0.442 (inactive),-2.1e-05 (inactive),0.00602 (inactive),5.62% (inactive),12.8% (inactive)
COc1ccc(OCCN2C(=O)NC(C)(c3ccc(C)cc3)C2=O)cc1 (stereo not drawn),391,-14.7% (inactive),-4.1% (inactive),108,-84.6% (inactive),138,-0.496 (inactive),-6.9e-05 (inactive),0.00469 (inactive),12.5% (inactive),5.61% (inactive)
Cc1cccc2c(=O)oc(-c3ccc4c(c3)C(=O)N(CC3CCCO3)C4=O)nc12 (stereo not drawn),349,1.9% (inactive),-22.2% (inactive),107,-6.3% (inactive),58.4,-0.521 (inactive),2.4e-05 (inactive),0.0053 (inactive),16.1% (inactive),14.4% (inactive)
CCOC(=O)CNC(=O)Nc1nnc(-c2ccc(OCC)cc2)o1,486,-30.9% (inactive),3.3% (inactive),91.3,-12.6% (inactive),103,-0.591 (inactive),2.1e-05 (inactive),0.00589 (inactive),-14.6% (inactive),-13.9% (inactive)
COc1ccc(N2CCN(C(=O)C(OC(C)=O)c3ccccc3)CC2)cc1 (stereo not drawn),594,-4.7% (inactive),-4.8% (inactive),92.4,-2.4% (inactive),95.4,-0.386 (inactive),4.8e-05 (inactive),0.00658 (inactive),11.4% (inactive),11.3% (inactive)
CC(C)Cn1c(CN2CCN(c3ccccc3F)CC2)nc2c1c(=O)[nH]c(=O)n2C,664,-7.7% (inactive),-8.3% (inactive),101,-7.3% (inactive),103,-0.521 (inactive),-3.3e-05 (inactive),0.00688 (inactive),10.6% (inactive),19.7% (inactive)
COc1ccc(NS(=O)(=O)c2ccc(NC(C)=O)cc2)cc1OC,352,-8.4% (inactive),2.1% (inactive),99.6,-3.3% (inactive),76.2,-0.379 (inactive),1.1e-05 (inactive),0.00616 (inactive),-6.14% (inactive),-66.4% (inactive)
